What follows are sequences tested against TRAPPC2 (assay: pooled miR-30 sensor sort-seq; sequence = guide strand). Conditions: shRNA.
Note: reference of the scale not given here.

| Sequence | sensor-assay potency score (higher = more potent) |
| --- | --- |
| TTATTCCATCTTCTTGTCTTAT | -1.23 |
| ATGAGCTATGAACTGGTTCAGA | -1.51 |
| TATATAAATCATAAACATCAGT | -0.905 |
| TTCAAGTACATGTTGTTCGATA | -0.28 |
| TTTATTCCATCTTCTTGTCTTA | -0.31 |
| TTTCTGTCAAATGCACTTGATC | -1.44 |
| TGTCAAATGCACTTGATCGAAT | -0.613 |
| TCGTTGAACTTGTCCACAGTTT | -0.427 |
| TTGTCTTATGTCATGAAGCATA | -1.65 |
| TATTCCATCTTCTTGTCTTATG | -1.41 |

Each sequence was assayed against TRIL in the same assay as above. Conditions: shRNA.

| Sequence | sensor-assay potency score (higher = more potent) |
| --- | --- |
| TTGCCGTCTAGATCCAGCCGAT | -0.561 |
| TTGGTTATGAAGTTGCCGCCGA | -0.156 |
| TTGTACTGCAGGTCCAGCCGTC | -0.188 |
| TTGCAGCTGCTGGTCATCCAGG | -1.05 |
| TAGAAATCGCCCCTGCTGCTGG | -0.425 |
| TTCTTGTGCAGGTCTAGGGACT | -1.42 |
| AACTTGTTGAAGTCGCATGGGT | -0.301 |
| TTGACTAGACTCTCCAGGCCCT | -0.105 |
| TAGGTGAGCACGTCGTGGGGGC | -0.151 |
| ATGAACTTGTTGAAGTCGCATG | -1.34 |
| TACAGCTCTTCCAGCCGCGAGA | -1.34 |
| TTGCACAGAATGAACTTGTTGA | 0.574 |

These sequences were tested against TRIM23 in the same assay as above. Conditions: shRNA.

| Sequence | sensor-assay potency score (higher = more potent) |
| --- | --- |
| TTTTGGTCCAATGTGAACTCGA | 0.0711 |
| TTTTCCGTTAACAACTTTGCAA | -0.567 |
| TTTCCGTTAACAACTTTGCAAG | -1.22 |
| TTGTAGAATGAGTAACTTGAGA | -0.898 |
| TTCTTCTGCAGCTCCATACTGA | -0.628 |
| TTAATTTGTGTTTTCCACCTAC | 0.335 |
| TTTGTTAGCAAAAATCAGGAGC | -0.0645 |
| TACTGAATGCTTGTGACCCTGG | 0.0097 |
| TCAGCTAGAGGAACTCGCCTGT | 0.453 |
| TACATGTTCTGTGTGAGCCATT | -1.01 |
| TATCTAAAATTGATGCTCGGAT | -0.778 |
| TAGTAGTTTTTCCAGCACCATC | -1.64 |
| TACAACAAACACAACAGCTTGA | 0.537 |
| TAATCTGAGATTTCCTCTGTGA | 0.349 |
| TGCAACTTCTGTAAACTGCTGC | 0.44 |
| AACTTCTGTAAACTGCTGCTGC | 0.168 |
| TAAGCTCGAATACATGACCGGG | -0.886 |
| AACTCTACAATCATCCTGCTGC | 0.546 |

— the OligoGym collection
